Screening results deposited in PubChem BioAssay by National Center for Advancing Translational Sciences (NCATS).
ALDH1A1 block: qHTS Assay for Inhibitors of Aldehyde Dehydrogenase 1 (ALDH1A1). hit rate 7.3% among 220,000. AID 1030, 2008. Potency, µM (series often up to 75.3 µM), most hits filed as inhibitors. Purified ALDH1A1, NADH fluorescence, propionaldehyde substrate
Target sequence (P00352 whole entry, looked up): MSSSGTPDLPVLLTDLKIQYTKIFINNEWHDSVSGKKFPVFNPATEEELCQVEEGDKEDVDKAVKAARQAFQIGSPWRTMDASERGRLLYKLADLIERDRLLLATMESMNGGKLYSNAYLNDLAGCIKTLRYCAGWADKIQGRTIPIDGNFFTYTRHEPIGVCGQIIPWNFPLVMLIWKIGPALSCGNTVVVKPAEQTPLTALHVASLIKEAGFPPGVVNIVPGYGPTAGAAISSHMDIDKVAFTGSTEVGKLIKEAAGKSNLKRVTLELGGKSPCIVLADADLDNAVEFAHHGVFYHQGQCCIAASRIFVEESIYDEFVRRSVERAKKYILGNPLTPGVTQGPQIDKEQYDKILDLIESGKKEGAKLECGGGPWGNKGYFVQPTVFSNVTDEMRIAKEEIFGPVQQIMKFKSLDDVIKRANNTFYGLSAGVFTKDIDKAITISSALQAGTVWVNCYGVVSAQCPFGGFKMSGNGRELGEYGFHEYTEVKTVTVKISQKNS
HPGD block: qHTS Assay for Inhibitors of HPGD (15-Hydroxyprostaglandin Dehydrogenase); hit rate 4.3% among 150,000; Potency, µM, most hits filed as inhibitors; purified HPGD, NADH fluorescence kinetic, PGE2 substrate
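NADH formation kinetics: reaction with 30 uM PGE2 and 1 mM NAD+ (final), 20 nM enzyme, Tris-HCl pH 8 with Tween 20, after 15 min compound preincubation at room temperature. Fluorescence change, last versus first of five reads.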
PNC assembly inh: High Content Assay for Compounds that inhibit the Assembly of the Perinucleolar Compartment; activity change (PNC), negative = inhibition, % at 10 µM; PC3M PTB-GFP, PNC prevalence imaging, 16 h; active compounds read low; hit rate 3.1% among 140,000; AID 2417, 2010;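 active = readout at or below -70, meaning at least 70% loss of cells showing the perinucleolar compartment, a nuclear body marking cancer cells; inconclusive = readout between -30 and a set limit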
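Compounds are pinned in duplicate onto adhered PC3M cells stably expressing GFP-tagged PTB and incubated 16 h at 37 C. Cells are then fixed, nuclei stained with Hoechst, and PNC-positive cells counted.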
A number is an active result; [ ] = remark or other dose. Shown are actives, neighbours in structure and some others; about 11% of the full set was active somewhere. Unless noted, calls follow the shape of the dose curve; as a rule, active = well fitted inhibition curve with a large enough effect (not every such curve was filed as active); inconclusive = small, poorly fitted or top-dose-only effect, or another doubt; inactive = no such curve, though single readings can be large or run the other way.

What do the screens show for `COc1cccc(CC2(CO)CCCN(Cc3cc4ccccc4[nH]3)C2)c1` (stereo not drawn)?
ALDH1A1 block: inactive

What do the screens show for `CCNC(=S)NNC(=O)c1ccccn1`?
ALDH1A1 block: inactive; HPGD block: inactive; PNC assembly inh: inconclusive

What do the screens show for `Cc1csc(Sc2ccc(S(=O)(=O)N3CCCC3)cn2)n1`?
ALDH1A1 block: inactive

How did CC(C)=CCC/C(C)=C/CO/N=C1/C[C@@H](O)[C@@H](O)[C@@H]2[C@@H]3C(=O)N(C(C)(C)C)C(=O)[C@H]3CC[C@@H]12 do in these assays?
ALDH1A1 block: inactive[13.5 µM]

What do the screens show for `CCC(CC)NC(=O)Cc1ccccc1[N+](=O)[O-]`?
ALDH1A1 block: inactive; HPGD block: inactive; PNC assembly inh: inconclusive

What do the screens show for `O=C(O)c1cc(N/N=C/C(Cl)=C/c2ccccc2)ccc1Cl`?
ALDH1A1 block: inactive

How did COc1ccc(C(C)=O)cc1COC(=O)CNC(=O)c1cc(C)cc(C)c1 do in these assays?
ALDH1A1 block: 7.94µM; HPGD block: inactive; PNC assembly inh: inconclusive

What do the screens show for `N#Cc1cc([N+](=O)[O-])ccc1NCCN1CCOCC1`?
ALDH1A1 block: inactive

What do the screens show for `C=C1C(=O)O[C@@H]2C3OC3(C)CC/C=C(\C)CC[C@@H]12` (stereo partly drawn)?
ALDH1A1 block: inactive; HPGD block: inactive

What do the screens show for `COc1ccc(Cl)cc1NC(=S)NCc1ccco1`?
ALDH1A1 block: inactive; HPGD block: 13µM; PNC assembly inh: inactive

How did CCc1ccc(N2CC(C(=O)OC)CC2=O)cc1 (stereo not drawn) do in these assays?
ALDH1A1 block: inactive

How did O=C(CSCc1ccc(Cl)cc1)Nc1ccc(S(=O)(=O)N2CCCCCC2)cc1 do in these assays?
ALDH1A1 block: inconclusive; HPGD block: inactive; PNC assembly inh: inconclusive

What do the screens show for `COC(=O)C1=C(N)Oc2cc(C)n(Cc3cccnc3)c(=O)c2C1c1ccc(OC)c(OC)c1OC` (stereo not drawn)?
ALDH1A1 block: inactive; HPGD block: inactive; PNC assembly inh: inconclusive

How did Cc1cc[n+](-c2[nH]c(=O)sc2/C=N/N=C(\[O-])c2ccccc2)cc1C do in these assays?
ALDH1A1 block: 22.4µM

How did COc1c(O)cccc1O do in these assays?
ALDH1A1 block: inactive; HPGD block: inactive

How did Cc1ccc2c3c1C(=O)C(=O)N3C(C)(C)CC2C (stereo not drawn) do in these assays?
ALDH1A1 block: inactive; HPGD block: inactive; PNC assembly inh: inactive

How did COc1cccc(NC(=O)N(CCCN2CCOCC2)C(C)c2cc3ccccc3o2)c1 (stereo not drawn) do in these assays?
ALDH1A1 block: inactive; HPGD block: inactive; PNC assembly inh: inactive

Results for Cc1oc(-c2ccccc2)cc1C(=O)Nc1ccc(N(C)C)cc1 ?
ALDH1A1 block: inconclusive; HPGD block: inactive; PNC assembly inh: inactive

Results for COc1ccc(CN2CC(C(=O)NCCN3CCOCC3)CC2=O)cc1 (stereo not drawn) ?
ALDH1A1 block: inactive; HPGD block: inactive; PNC assembly inh: -90

Results for Cc1ccc(C(=O)COC(=O)c2cccs2)cc1 ?
ALDH1A1 block: inactive; HPGD block: 28.2µM; PNC assembly inh: inactive

What do the screens show for `O=C(CCCN1C(=O)/C(=C/c2ccccc2)SC1=S)Nc1ccccc1O`?
ALDH1A1 block: inactive

How did Cc1nc2ccccn2c1C(=O)N/N=C/c1cc(C)n(-c2ccc(Br)cc2)c1C do in these assays?
ALDH1A1 block: inconclusive; HPGD block: inactive; PNC assembly inh: inactive

Results for CN(C)c1ccc(C=Nc2ccccc2C(N)=O)cc1 ?
ALDH1A1 block: inconclusive; HPGD block: inconclusive; PNC assembly inh: inactive

Results for C[C@@]12CCC(O)C[C@H]1CCc1ccccc12 (stereo partly drawn) ?
ALDH1A1 block: inactive; HPGD block: inactive

How did Cc1c(N=C2SCC(=O)N2/N=C/c2ccccc2Cl)c(=O)n(-c2ccccc2)n1C do in these assays?
ALDH1A1 block: inconclusive; HPGD block: inactive; PNC assembly inh: inactive

How did Cc1nc(N[C@@H](Cc2ccccc2)C(=O)O)c2oc3ccccc3c2n1 do in these assays?
ALDH1A1 block: 17.8µM; HPGD block: inactive; PNC assembly inh: inactive

How did Cn1c(-c2ccccc2)n[nH]c1=S do in these assays?
ALDH1A1 block: inactive

Results for C/C(=C\c1ccccc1)CN1CCC(C(=O)N2CCCCC2)CC1 ?
ALDH1A1 block: inconclusive; HPGD block: 14µM; PNC assembly inh: inactive

How did O=C(NCCc1ccccc1)C(=O)NC1CCCCC1 do in these assays?
ALDH1A1 block: inactive; HPGD block: inactive; PNC assembly inh: inactive

Results for Nc1nc(/C=C/c2cccnc2)nc(-c2ccccc2O)n1 ?
ALDH1A1 block: inactive

How did COCCCN=C1NN=C(c2cc(C)n(-c3ccccc3F)c2C)CS1 do in these assays?
ALDH1A1 block: 25µM

What do the screens show for `CC1(C)CC(=O)C(C=Nc2ccc(N)cc2)=C(O)C1`?
ALDH1A1 block: 11µM

How did CC(C)Nc1oc(-c2ccccc2)nc1-c1cccc2ccccc12 do in these assays?
ALDH1A1 block: inactive; HPGD block: inactive

What do the screens show for `S=c1nc[nH]c2c1[nH]c1ccccc12`?
ALDH1A1 block: 14.1µM; HPGD block: 25.1µM; PNC assembly inh: inconclusive

How did CC1CCN(CCCn2c(=S)[nH]c3ccccc3c2=O)CC1 do in these assays?
ALDH1A1 block: inactive; HPGD block: inactive; PNC assembly inh: inconclusive

How did Fc1ccc(Nc2nc(-c3ccncc3)cs2)cc1 do in these assays?
ALDH1A1 block: inactive

Results for O=C(CSc1nc2ccccc2[nH]1)NC1CCCc2ccccc21 (stereo not drawn) ?
ALDH1A1 block: inactive; HPGD block: inactive; PNC assembly inh: inconclusive

What do the screens show for `O=C(NNC1=C(C(=O)C(F)(F)F)CCC1)c1ccccc1Cl`?
ALDH1A1 block: inactive; HPGD block: 14.1µM; PNC assembly inh: inactive

How did COC(=O)CSc1nnc(CNc2ccc(Cl)cc2)n1-c1ccccc1 do in these assays?
ALDH1A1 block: inactive; HPGD block: inactive; PNC assembly inh: inactive

How did Cn1cnnc1SCC(=O)Nc1ccc2nc(SCc3cccc4ccccc34)sc2c1 do in these assays?
ALDH1A1 block: 14.1µM; HPGD block: inactive; PNC assembly inh: inconclusive

How did COc1cccc(C(c2c(C)[nH]n(-c3ccccc3)c2=O)c2c(C)[nH]n(-c3ccccc3)c2=O)c1OC do in these assays?
ALDH1A1 block: 3.5µM; HPGD block: 22µM; PNC assembly inh: inactive

Results for COc1ccc(CN(Cc2cccnc2)C(=S)NCCc2ccccc2)cc1OC ?
ALDH1A1 block: inconclusive; HPGD block: inactive; PNC assembly inh: -106.3

How did CC(C)(C)NC(=O)CN(Cc1cccs1)C(=O)CN1C(=O)C(=O)c2ccccc21 do in these assays?
ALDH1A1 block: 0.0282µM
